High-throughput results from PubChem.
TPT1 inhibitor: blocks Candida albicans tRNA 2'-phosphotransferase | recombinant caTPT1, FP RNA substrate dephosphorylation | inhibition, % at 5 µM | hit rate 0.81% among 300,000;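 active means inhibition above the mean of all tested compounds plus 3 SD, set per screening campaign, cut at about 24% in these data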;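 further: plate controls were DMSO alone for no effect and ferristatin control at 100 nM for full effect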
RTF Ca sens inh: cardiac RTF calcium desensitization; P19429+P45379; IANBD-labeled cardiac RTF, Ca2+ fluorescence; inhibition, % at 7.15 µM; hit rate 0.12% among 340,000; AID 493244;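 active means inhibition above the mean inhibition of all tested compounds plus 3 SD, cut at about 17% in these data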;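 further: assay run at fixed EC70 calcium of 1.6 mM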
IDE act: boosts human insulin-degrading enzyme activity in HEK cells; P14735; FAbeta-B cleavage, fluorescence polarization; 0% vehicle, 100% cell-free pure enzyme wells; activation, % at 5.96 µM; hit rate 0.073% among 340,000; AID 493087;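 active means activation above the mean of all tested compounds plus 3 SD, set per screening campaign, cut at about 17% in these data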
CRFR2-BP ag: CRF-BP/CRF-R2 complex agonism; HEK293 CRF-R2/CRF-BP, calcium dye fluorescence (FLIPR); percent of saturating CRF peptide response; activation, % at 13.2 µM; hit rate 0.46% among 350,000; AID 588473;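 active means activation of at least 50%, plus an integration ratio under a set limit after plate pattern correction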;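 further: plate controls were neutral control wells without compound for no effect and CRF at EC100 for full effect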
IDE cell inh: cellular human IDE inhibition | P14735 | HEK cells, FAbetaB cleavage, fluorescence polarization | inhibition, % at 5.59 µM | hit rate 0.41% among 320,000;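 active means percent inhibition above the average of all tested compounds plus 3 SD, set per screening campaign, cut at about 16% in these data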;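 further: IDE supplied by intact live HEK cells; FP after avidin binding of uncleaved biotin substrate so inhibition keeps polarization high; 0% = DMSO wells and 100% = 60 µM reference IDE inhibitor Ii1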
cardiac RTF act: increases calcium sensitivity of human cardiac regulated thin filaments | IANBD-labeled TnC RTF fluorescence at EC20 calcium; 0% EC20 calcium, 100% full calcium | hit rate 0.24% among 340,000 | AID 493008 | P19429+P45379 | activation, % at 7.2 µM;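 active means activation above the mean over all tested compounds plus 3 SD, cut at about 30% in these data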;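 further: rise in fluorescence read as greater calcium sensitivity of cardiac thin filaments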
caTPT1 confirm: TPT1 (C. albicans) inhibition, confirmation | shares compounds with TPT1 inhibitor | recombinant caTPT1, fluorescence polarization, RNase T1 coupled | inhibition, % at 5 µM | hit rate 74% among 2,400;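 active means inhibition above the primary screen limit, the mean inhibition of all tested compounds plus 3 SD, cut at about 25% in these data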
RNase T1 counter: counter-screen for TPT1 inhibitors: inhibitors of Aspergillus oryzae RNase T1; shares compounds with TPT1 inhibitor; RNase T1 cleavage, fluorescence polarization, 1536-well; inhibition, % at 5 µM; hit rate 83% among 2,400; AID 2153;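 active means inhibition above the solvent-only control well mean plus 3 SD, limit set per screening run, cut at about 23% in these data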;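 further: plate controls were DMSO wells with enzyme for no effect and wells without RNase T1 for full effect; inhibitors block cleavage so intact labeled substrate keeps polarization high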
Starred values were filed as active, the others as inactive. In the library only some 1.5% were active in any assay of this set; here they are far more common.

Results for CCOc1cc(/C=C2\N=C(SC(C)C(N)=O)N(c3ccc(OC(F)F)cc3)C2=O)ccc1O (stereo not given) ?
TPT1 inhibitor: 101*; RTF Ca sens inh: -35; IDE act: -100; CRFR2-BP ag: 12; IDE cell inh: 108*; cardiac RTF act: 18; caTPT1 confirm: 117*; RNase T1 counter: 113*

Results for COc1cccc2c1C(=N)c1c(O)c3c(c(O)c1C2=O)CC(O)(C(C)=O)CC3OC1CC(N)C(O)C(C)O1 (stereo not given) ?
RTF Ca sens inh: -12; IDE act: 5; CRFR2-BP ag: -2; cardiac RTF act: -1

What do the screens show for `COc1cc(C(=O)N2CCN(S(=O)(=O)c3ccc(C)cc3C)CC2)ccc1OCC(=O)N1CCOCC1`?
RTF Ca sens inh: 0; IDE act: -2; CRFR2-BP ag: -1; IDE cell inh: 1; cardiac RTF act: -1

What do the screens show for `Cc1[nH]c2ccccc2c1/C=N/Nc1ccc([N+](=O)[O-])cc1`?
TPT1 inhibitor: 95*; RTF Ca sens inh: -6; IDE act: -3; CRFR2-BP ag: 121*; IDE cell inh: 2; cardiac RTF act: 12; caTPT1 confirm: 100*; RNase T1 counter: 102*

What do the screens show for `O=C(CC1Nc2c3ccccc3nc(=S)n2C1=O)NC1CCCCC1` (stereo not given)?
TPT1 inhibitor: -3; IDE cell inh: 10

Results for Cc1nnc(N2CCOCC2)c2nn(-c3cccc(Cl)c3)c(C)c12 ?
TPT1 inhibitor: 28*; RTF Ca sens inh: -38; IDE act: 4; CRFR2-BP ag: -1; IDE cell inh: 6; cardiac RTF act: 33*; caTPT1 confirm: 69*; RNase T1 counter: 76*

Results for N=C1S/C(=C\c2ccc(-c3cccc(Cl)c3)o2)C(=O)N1c1nccs1 ?
TPT1 inhibitor: 29*; RTF Ca sens inh: -19; IDE act: -6; CRFR2-BP ag: 3; IDE cell inh: 3; cardiac RTF act: -14; caTPT1 confirm: 32*; RNase T1 counter: 35*

How did CC(=O)c1sc2nc(CSc3nnnn3-c3ccccc3)[nH]c(=O)c2c1C do in these assays?
TPT1 inhibitor: 71*; RTF Ca sens inh: -23; IDE act: -13; CRFR2-BP ag: 13; IDE cell inh: 14; cardiac RTF act: 11; caTPT1 confirm: 69*; RNase T1 counter: 81*

How did COC(=O)CN1C(=O)S/C(=C/c2ccc(N3CCCCC3)o2)C1=O do in these assays?
TPT1 inhibitor: 181*; RTF Ca sens inh: -291; IDE act: -142; CRFR2-BP ag: 57*; IDE cell inh: 3; cardiac RTF act: 322*; caTPT1 confirm: 191*; RNase T1 counter: 170*

Results for COc1cccc(NC(=S)N(Cc2ccccn2)Cc2ccccc2Cl)c1 ?
TPT1 inhibitor: 0; RTF Ca sens inh: -1; IDE act: 2; CRFR2-BP ag: -1; IDE cell inh: 4; cardiac RTF act: 2

Results for COc1ccc(C(=O)c2sc3nc(-c4ccccc4)ccc3c2N)cc1OC ?
TPT1 inhibitor: 91*; RTF Ca sens inh: -6; IDE act: 0; CRFR2-BP ag: 52*; IDE cell inh: 2; cardiac RTF act: -4; caTPT1 confirm: 88*; RNase T1 counter: 94*

How did N#CC1(C#N)C2=C(CCCC2)NC(c2ccccc2)C1(C#N)C#N (stereo not given) do in these assays?
TPT1 inhibitor: 30*; IDE cell inh: 7; caTPT1 confirm: 25*; RNase T1 counter: 34*

Results for COc1cc([N+](=O)[O-])ccc1-c1ccc(/C=N/NC(N)=O)o1 ?
TPT1 inhibitor: 51*; RTF Ca sens inh: -34; IDE act: 3; CRFR2-BP ag: 23; IDE cell inh: 3; cardiac RTF act: 12; caTPT1 confirm: 58*; RNase T1 counter: 68*

Results for CC(OC(=O)COc1cccc2c1OC(C)(C)C2)C(=O)Nc1ccc(S(N)(=O)=O)cc1 (stereo not given) ?
TPT1 inhibitor: -4; RTF Ca sens inh: 2; IDE act: 5; CRFR2-BP ag: -1; IDE cell inh: 4; cardiac RTF act: 4

How did Nc1c(C(=O)Nc2ccc(Br)cc2)sc2nc(-c3ccco3)ccc12 do in these assays?
TPT1 inhibitor: 24*; RTF Ca sens inh: -1; IDE act: -16; CRFR2-BP ag: 4; IDE cell inh: 2; cardiac RTF act: -4; caTPT1 confirm: 35*; RNase T1 counter: 44*

What do the screens show for `COC(=O)Cc1ccc(NC(=O)c2ccccc2Br)cc1`?
TPT1 inhibitor: 0; RTF Ca sens inh: 3; IDE act: 5; CRFR2-BP ag: 2; IDE cell inh: -2; cardiac RTF act: 1

Results for CCCCn1c(N)c(N(CC(C)C)C(=O)CCC2CCCCC2)c(=O)[nH]c1=O ?
TPT1 inhibitor: -5; RTF Ca sens inh: -3; IDE act: 4; CRFR2-BP ag: 2; IDE cell inh: 8; cardiac RTF act: -1

Results for CN(C)c1ccc(/C=N/NC(=O)c2ccccc2)cc1 ?
TPT1 inhibitor: 0; RTF Ca sens inh: -10; IDE act: -2; CRFR2-BP ag: -2; IDE cell inh: -1; cardiac RTF act: 6

Results for CN(c1ccc([N+](=O)[O-])cc1C(N)=O)C1CCCCC1 ?
TPT1 inhibitor: 0; RTF Ca sens inh: 1; IDE act: 3; CRFR2-BP ag: 2; IDE cell inh: -5; cardiac RTF act: -6

Results for O=c1cc(O)c2sc(Nc3ccc(F)cc3)nc2[nH]1 ?
TPT1 inhibitor: 35*; RTF Ca sens inh: 0; IDE act: -4; CRFR2-BP ag: 3; IDE cell inh: 0; cardiac RTF act: 1; caTPT1 confirm: 20; RNase T1 counter: 29*

What do the screens show for `COc1ccccc1/C=C/C=C1N=C(/C=C/c2ccc(Cl)cc2)OC/1=O`?
TPT1 inhibitor: 40*; RTF Ca sens inh: -3; IDE act: 1; CRFR2-BP ag: 7; IDE cell inh: 6; cardiac RTF act: 8; caTPT1 confirm: 124*; RNase T1 counter: 124*

How did CC(=O)N1CCc2cc(N=NC3=C(O)CC(C)(C)CC3=O)ccc21 do in these assays?
TPT1 inhibitor: 27*; RTF Ca sens inh: -12; IDE act: -6; CRFR2-BP ag: 4; IDE cell inh: 1; cardiac RTF act: 9; caTPT1 confirm: 46*; RNase T1 counter: 57*

What do the screens show for `O=C(Nc1nc2c(s1)CN(Cc1ccccc1)CC2)c1cccc(S(=O)(=O)N2CCc3ccccc32)c1`?
TPT1 inhibitor: 125*; RTF Ca sens inh: -74; IDE act: -3; CRFR2-BP ag: 93*; IDE cell inh: -8; cardiac RTF act: 67*; caTPT1 confirm: 94*; RNase T1 counter: 94*
